Assay results published in PubChem BioAssay (NCI).
This is part of a sample that, as a whole, favours compounds with a hit. Of some 79,000 tested, about 15% had one in any assay. Cut-off read from the data, not from the text of the source: active = growth inhibition above about 70%; inactive = the rest. Where a SMILES comes first, the peptide text is derived from it. The star is where a group is joined. Boc = CC(C)(C)OC(=O)*; OcHex = C1CCC(O*)CC1

Columns and labels:
[1] = NCI Yeast Anticancer Drug Screen. Data for the rad50 strain (AID 155);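 note: 0% = growth of vehicle-only cultures of the same strain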; settings: S. cerevisiae rad50 strain growth inhibition; at 50.0 µM; stronger effect = higher value
How it was run: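 DNA repair mutant yeast, compound exposure, growth read-out; inhibition is taken relative to vehicle.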

[2] = NCI Yeast Anticancer Drug Screen. Data for the mec2-1 strain (AID 157); settings: S. cerevisiae mec2-1 strain, at 50.0 µM, stronger effect = higher value
How it was run: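 Growth inhibition is read against vehicle-treated controls after compound exposure of the mec2-1 yeast strain, which is defective in DNA damage repair or cell cycle control.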

[3] = NCI Yeast Anticancer Drug Screen. Data for the sgs1 mgt1 strain (AID 161);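 note: 0% = growth of cultures given vehicle only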; settings: S. cerevisiae sgs1 mgt1 strain, at 50.0 µM, stronger effect = higher value
How it was run: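 Yeast cells carrying a defined DNA-repair defect were exposed to test compounds. Growth inhibition was measured relative to vehicle-treated controls.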

[4] = NCI Yeast Anticancer Drug Screen. Data for the cln2 rad14 strain (AID 165);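 note: 0% = growth equal to vehicle treated cultures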; settings: S. cerevisiae cln2 rad14 strain, at 50.0 µM, stronger effect = higher value
How it was run: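 Growth inhibition, relative to vehicle-treated controls, is the read-out. The test organism is a yeast strain with defined genetic alterations, cln2 rad14.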

[5] = NCI Yeast Anticancer Drug Screen. Data for the bub3 strain (AID 167); settings: S. cerevisiae bub3 mutant strain, at 50.0 µM, stronger effect = higher value
How it was run: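 In this screen, a yeast mutant lacking normal mitotic checkpoint function is challenged with compound. Relative growth versus vehicle gives the inhibition value.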

[6] = NCI Yeast Anticancer Drug Screen. Data for the mlh1 rad18 strain (AID 175); settings: S. cerevisiae mlh1 rad18 strain growth inhibition; at 50.0 µM; stronger effect = higher value
How it was run: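 Cells of a genetically altered yeast strain, deficient in DNA damage repair, were treated with compound. Their growth was then compared with that of vehicle-treated cultures to give inhibition.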

Measured: growth inhibition

Cc1ccc(S(=O)(=O)N(C)c2cc(Cl)c(C(=O)O)cc2Cl)cc1
inactive: [1] -0.7% | [2] -14.9% | [3] 5.85% | [4] 4.05% | [5] -14.3% | [6] 15.1%

CCCCCCCCC(O)C(O)CCCCCCCCOC(=O)CCCCCCCCCCC(O)CCCCCC (stereo unspecified)
inactive: [1] 13.1% | [2] -8.65% | [3] -1.55% | [4] -9.7% | [5] -2.1% | [6] 18.4%

Nc1ncnc2c1ncn2CCC(COCc1ccccc1)COCc1ccccc1
inactive: [1] 40.8% | [2] 0.4% | [3] 50.8% | [4] -10% | [5] 4.6% | [6] 11.7%

CCC1CCC(CC)C1OC(C)=O (stereo unspecified)
inactive: [1] -31.1% | [2] -27.7% | [3] -12.3% | [4] -26.4% | [5] -28.7% | [6] -21.6%

CN(C)CCOC(=O)C(O)C1CCCCC1 (stereo unspecified)
inactive: [1] -14.3% | [2] 12.8% | [3] 5.5% | [4] 18.4% | [5] 15.2% | [6] -19.9%

COC(C)(C)C(Br)C(=O)OCC(=O)c1ccc(Br)cc1 (stereo unspecified)
inactive: [1] 25.9% | [2] -0.3% | [3] 11% | [4] 20.6% | [5] 0.8% | [6] 13.3%

O=C(NCCCCCCNC(=O)N1CCCCC1)c1cccnc1
inactive: [1] -7.8% | [2] -21.3% | [3] -3.65% | [4] -27.2% | [5] 13.3% | [6] -33.6%

CSc1nc2c(c(O)c(C)c(=O)n2C2OC(COC(C)=O)C(OC(C)=O)C(OC(C)=O)C2OC(C)=O)c(=O)n1C (stereo unspecified)
inactive: [1] 10.1% | [2] -4.3% | [3] 62.8% | [4] 32.9% | [5] 34.7% | [6] 7.25%

COC(=O)c1cc2ccccc2[nH]1
inactive: [1] 4% | [2] 8% | [3] -7.6% | [4] -15.3% | [5] -11.9% | [6] -13.8%

O=C1CCN2CCC(=O)c3c(Cl)ccc1c32
inactive: [1] 8.05% | [2] 13.3% | [3] 8.5% | [4] 13.8% | [5] 14.1% | [6] 16.9%

NC(=O)N/N=C1\CCCC(OC(=O)c2ccccc2)CC1 (stereo unspecified)
inactive: [1] 2.85% | [2] -27.7% | [3] -16.8% | [4] -20.1% | [5] -1.5% | [6] -20.8%

COc1ccc(C2SCC(=O)N2NC(=O)c2ccc(NC(C)=O)cc2)c(OC)c1 (stereo unspecified)
inactive: [1] -27.7% | [2] -7.5% | [3] -23.2% | [4] 12.1% | [5] -22% | [6] -11.7%

O=c1oc2ccccc2c2ccccc12
inactive: [1] -2.8% | [2] -9.55% | [3] -16.5% | [4] -5.95% | [5] 1.25% | [6] -7.8%

CCCCN(CCCC)Cc1ccnc(C)c1O
inactive: [1] -9.3% | [2] 5.85% | [3] -8.5% | [4] 8.7% | [5] 3.75% | [6] 7.9%

Cc1ccc(N(C)S(=O)(=O)c2ccc([N+](=O)[O-])cc2)cc1
inactive: [1] 8.4% | [2] -2.65% | [3] 29.1% | [4] 21.1% | [5] 42.1% | [6] 26.2%

CCCCCc1c(-c2n[nH]c(C)c2CCCCC)n[nH]c1C
inactive: [1] 5.55% | [2] -6.05% | [3] -9.1% | [4] -7.85% | [5] -31.6% | [6] 1.8%

Clc1ccc(C2SCCS2)c(Cl)c1
inactive: [1] 56.8% | [2] 28.2% | [3] 59.1% | [4] 31.8% | [5] 33.8% | [6] 38.5%

CC1=NN(C(=O)CC(=O)NC(=O)CC(=O)Nc2ccccc2F)C(=O)C1N=Nc1ccc([N+](=O)[O-])cc1 (stereo unspecified)
inactive: [1] 20.5% | [2] 22.6% | [3] 30% | [4] 16.3% | [5] 12.1% | [6] 8.2%

CCOC(=O)CCC1(C(=O)OC)C(=O)CCCCCCCC1C(=O)OC (stereo unspecified)
inactive: [1] -1.85% | [2] -5.65% | [3] 20.3% | [4] 20.6% | [5] 19.4% | [6] 7.3%

CC1=CC[P+](Cc2ccccc2)(c2ccccc2)C1 (stereo unspecified)
inactive: [1] -25.4% | [2] 14.7% | [3] 22.2% | [4] 4.35% | [5] 8.2% | [6] 8.8%

COC(=O)c1ccc(OC(=O)Nc2cccc(C(C)=O)c2)cc1
inactive: [1] 14.2% | [2] 14.9% | [3] 10.6% | [4] -9.2% | [5] 12.7% | [6] 34.8%

CC(=O)Oc1cccn2c(C(=O)C(=O)c3ccc4c(OC(C)=O)cccn34)ccc12
inactive: [1] 5.15% | [2] 1.8% | [3] -12.9% | [4] -0.55% | [5] -4.85% | [6] 14.7%

Nc1[nH]nc2nc3n(c(=O)c12)CCCCC3
inactive: [1] 7.1% | [2] 19.7% | [3] 5.6% | [4] 5.55% | [5] -5.75% | [6] -4.15%

CC12CC(=O)NN=C1c1ccccc1C2 (stereo unspecified)
inactive: [1] 4.35% | [2] -10.8% | [3] 18.1% | [4] 29.6% | [5] -6.8% | [6] -2.8%

COCC1CCCCC1O (stereo unspecified)
inactive: [1] -9.95% | [2] 7.15% | [3] 3.05% | [4] 26.8% | [5] 18.1% | [6] -2.35%

CC(=O)OC1(C(=O)OCC2CCCO2)CCCC1 (stereo unspecified)
inactive: [1] -9.6% | [2] 5.4% | [3] -3.5% | [4] -9.8% | [5] 25.8% | [6] 6.9%

O=C(O)CO.[NH2-].[NH2-].[Pt+2]
inactive: [1] -10.1% | [2] -17.8% | [3] -4.85% | [4] -14.9% | [5] -20.2% | [6] -18.2%

CN(C)C(=O)Sc1ccc([N+](=O)[O-])cc1
inactive: [1] 4.75% | [2] -12.8% | [3] -14.6% | [4] -45.5% | [5] 4.6% | [6] -19.8%

CCC/C(=N/NC(=O)C1CCCO1)c1ccccc1 (stereo unspecified)
inactive: [1] -1.8% | [2] 18.4% | [3] 16.6% | [4] -4.2% | [5] 7.5% | [6] 26%

O=c1[nH]c(C(F)(F)F)c(CCc2ccccc2)c(=O)[nH]1
inactive: [1] 3.5% | [2] 20.1% | [3] 36.9% | [4] -3.8% | [5] 36.3% | [6] 29.8%

CC(C)CC(NC(=O)OC(C)(C)C)C(=O)NC(CCC(=O)OC1CCCCC1)C(N)=O (stereo not drawn) (Boc-Leu-Glu(OcHex)-NH2; configuration not given here)
inactive: [1] -4.8% | [2] -12.4% | [3] -8% | [4] 1.5% | [5] 3.4% | [6] 8.75%

CC(C)C(/C=C/c1ccccc1)=N\NC(=S)NN
inactive: [1] -5.25% | [2] -5.9% | [3] 17.1% | [4] 13.4% | [5] 26.6% | [6] 32.4%

O=C(OCCCCO)c1cc([N+](=O)[O-])cc([N+](=O)[O-])c1
inactive: [1] -12.8% | [2] 13.9% | [3] 0.1% | [4] 0.7% | [5] 12.1% | [6] -27.9%

COC(=O)C1CCc2ccccc2C1=O (stereo unspecified)
inactive: [1] -12.6% | [2] -13.7% | [3] 1.95% | [4] 6.4% | [5] 2.7% | [6] 12.2%

CCCCNc1ccc(Cl)cc1
inactive: [1] 0.75% | [2] -5.4% | [3] -16.7% | [4] -27.9% | [5] -15.5% | [6] -15.6%

CCN1c2nc3ccccc3nc2N(CC)c2nc3ccccc3nc21
inactive: [1] -30.1% | [2] 12.5% | [3] 23.9% | [4] 6.55% | [5] 3.45% | [6] 5.3%

CC(C)(O)c1cc(=O)n(-c2ccccc2)[nH]1
inactive: [1] -6% | [2] -6.3% | [3] 6.55% | [4] -64.8% | [5] -18% | [6] -5.1%

NC(=S)N/C=C(/c1ccc(Cl)cc1Cl)S(=O)(=O)Cc1ccc(Cl)cc1Cl
inactive: [1] 6.85% | [2] -6.7% | [3] 9.6% | [4] 6.95% | [5] 0.2% | [6] 9.7%

O=S(/N=C/c1ccccc1)c1ccc(Cl)cc1 (stereo unspecified)
inactive: [1] -7.6% | [2] 4.5% | [3] 12.4% | [4] 13.9% | [5] 9.4% | [6] 13%

Cc1cccc(C(=O)c2ccccc2)c1C(=O)O
inactive: [1] 10.7% | [2] 2.45% | [3] 4.55% | [4] 2.45% | [5] -9.25% | [6] 2.15%

Cc1ccc(CC(=O)N(C)C)c([N+](=O)[O-])c1
inactive: [1] -9.5% | [2] -7.15% | [3] -1% | [4] 0.95% | [5] -8.45% | [6] -25.1%
